Mdm2-MdmX inh: inhibitors of human Mdm2-MdmX association, primary screen, cell-based, luminescence, split luciferase, SaOS-2, uHTS; SaOS-2 split-luciferase Mdm2/MdmX complementation; inhibition, % at 8 µM; hit rate 3% among 330,000;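 active means inhibition of at least 50% at 8 µM in the primary screen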
HIF-2a inh: HIF-2a reporter inhibitors, primary screen, luminescence, 786-0 RCC cells; 786-0 RCC cells HIF-2a reporter, luciferase luminescence, overnight; AID 624352, 2012; inhibition, % at 18.8 µM; hit rate 0.72% among 360,000;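 active means inhibition of the luminescence signal of 40% or more relative to plate controls, in a single-dose primary screen at 18.75 µM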
CF NFkB block: inhibitors of PAF-induced NF-kB signaling, primary screen, cell-based, GFP fluorescence, uHTS. KKLEB NF-kB-GFP reporter, GFP fluorescence overnight. AID 588850, 2011. hit rate 0.86% among 360,000. inhibition, % at 5 µM;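 active means at least 50% inhibition at 5 µM, scaled per plate between neutral and stimulator controls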;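 further: PAF is a Pseudomonas aeruginosa culture filtrate used as stimulus; plate controls were PAF-stimulated DMSO wells for no effect and unstimulated DMSO wells for full effect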
KKLEB cytotox: cytotoxicity in KKLEB CF airway cells, primary screen, cytotoxicity control for CF NF-kB inhibitor project, cell-based, uHTS, fluorescence assay plates | hit rate 0.36% among 360,000 | KKLEB CF airway cells viability, ATPlite luminescence, overnight; hits give low values; cells stimulated with P. aeruginosa culture filtrate | AID 602141, 2011 | activity change (cytotoxicity), % at 5 µM;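 active means corrected activity change at or below -50% at 5 µM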
Peg3 prom inh: Peg3 promoter-driven luciferase inhibitors, primary screen, cell-based, HeLa, luciferase luminescence; HeLa PEG-Prom luciferase reporter, overnight; inhibition, % at 20 µM; hit rate 1.7% among 360,000;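 active means inhibition of at least 50% at 20 µM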
ABHD5-PLIN5 inh: ABHD5-PLIN5 interaction inhibitors, primary screen, cell lysate, split luciferase complementation, luminescence; Perilipin-5 (Homo sapiens) + 1-acylglycerol-3-phosphate O-acyltransferase ABHD5 (Homo …; hit rate 0.78% among 360,000; Split G. princeps luciferase complementation, 4 h; inhibition, % at 4 µM;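 active means inhibition above the mean inhibition across every tested compound plus 3 SD, cut at about 22% in these data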;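 further: 0% = DMSO only wells and the 100% control is not disclosed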
Mdm2 MdmX conf: Mdm2-MdmX complex disruptors, retested hits, confirmation, luminescence, single concentration | shares compounds with Mdm2-MdmX inh | Mdm2-MdmX binding, luminescent assay | inhibition, % at 8 µM | hit rate 55% among 10,000 | AID 489028, 2010; in the data active means inhibition above about 40%
Full FLuc ctr: full-length luciferase signal inhibition, confirmation, counter-screen for Mdm2/MdmX interaction inhibitor project, cell-based, single concentration, SaOS-2; shares compounds with Mdm2-MdmX inh; SaOS-2 full-length luciferase counterscreen, luminescence; inhibition, % at 8 µM; hit rate 77% among 6,200; AID 504607, 2011;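 active means mean inhibition at 8 µM reaching about 37%, which flags the compound as non-specific, limit read from the data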;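 further: p53-null SaOS-2 cells with luciferase driven by a doxycycline-inducible promoter; compound on cells about two nights before reading with doxycycline added after day one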
Active calls of the source: *; / = not tested or not shown. Rows were chosen to be rich in hits. Some 4.6% of all compounds tested hit in one or more screens of this group.

SMILES	Mdm2-MdmX inh	HIF-2a inh	CF NFkB block	KKLEB cytotox	Peg3 prom inh	ABHD5-PLIN5 inh	Mdm2 MdmX conf	Full FLuc ctr
CC(C)c1ccc(NC(=O)CSc2nc(=O)[nH]c3c2CCCC3)cc1	11	30	48	-29	16	2	/	/
CCCCCc1nc2c(c(=O)c3ccccc3n2C)c(=O)n1Cc1ccc(OC)cc1	51*	6	-4	0	4	5	18	/
Cc1ccc(CSC(Nc2ccc(F)cc2)=C(C#N)C#N)cc1	91*	16	41	-43	31	2	92*	24
COc1ccc2oc(=O)c(-c3csc(Nc4ccc(O)cc4)n3)cc2c1	54*	-321	-22	-6	-42	4	19	133*
c1ccc2c(c1)oc1c(N3CCOCC3)ncnc12	12	-105	-19	14	-96	0	/	/
O=C(CC1C(=O)NCCN1CC1CCCCC1)NCCCN1CCOCC1 (configuration not stated)	6	13	12	0	-1	-1	/	/
C[C@]12c3[nH]c4cc(-c5ccco5)ccc4c3CCN1C(=O)[C@@H](CC(=O)NCCN1CCOCC1)C[C@@H]2C(=O)N1CCOCC1	11	2	-4	8	-14	5	/	/
CCOc1ccc(NC(=NCc2ccc3c(c2)OCO3)SC2CC(=O)N(c3ccc(OCC)cc3)C2=O)cc1 (configuration not stated)	66*	15	21	-23	18	0	63*	65*
NC(=S)N/N=C\c1c(OCc2ccccc2Cl)ccc2ccccc12	53*	-10	-9	12	17	-15	5	/
Cc1ccc(-c2nn(-c3ccccc3)cc2CO)cc1	-64	-217	-2	5	-263	3	/	/
Cc1nc(/C(N)=N/OC(=O)c2c(-c3ccccc3Cl)noc2C)cs1	93*	26	14	-26	14	1	76*	96*
O=C(NCC(c1ccco1)N1CCCCC1)c1ccc(COc2ccc(Cl)cc2)cc1 (configuration not stated)	/	-44	21	-1	-1	-5	/	/
CN(C)CCCN(Cc1ccccc1)C(=S)Nc1cccc(C(F)(F)F)c1	26	10	10	-1	13	9	/	/
COc1cccc(-c2cccc(-c3nc(C(=O)NCc4ccc5c(c4)OCO5)cc4c3[C@H](CCO)N(S(=O)C(C)(C)C)C4)c2)c1 (some centres not stated)	/	4	17	-12	-10	17	/	/
C/C(=N/NC(=O)c1ccncc1)c1ccccc1	-14	-12	-9	11	-37	0	/	/
COc1ccc(S(=O)(=O)N(C)C[C@H]2Oc3c(cccc3N(C)C)C(=O)N([C@H](C)CO)C[C@@H]2C)cc1	-17	10	-3	2	0	4	/	/
ClC1=C(Cl)C(Cl)=C(Cl)C1=C/C=C/c1ccccc1	100*	-18	91*	-94*	107*	-7	99*	8
C/C(=N\Nc1cc(-c2ccccc2)nc(-c2ccccc2)n1)c1ccc(O)c(C)c1	53*	-169	-21	11	-70	-2	6	/
CC1=C(C(=O)OC2CCCCCCC2)C(c2cc3c(cc2Br)OCO3)CC(=O)N1 (configuration not stated)	78*	12	1	8	16	-2	28	/
NC(=O)[C@H]1CC2(CC(c3cccc(NC(=O)COc4ccc(Cl)cc4)c3)=NO2)CN1C(=O)C(c1ccccc1)c1ccccc1 (some centres not stated)	60*	-54	0	2	40	4	14	/
COc1ccccc1C(CCNCc1ccccc1)c1ccc(OC(C)C)cc1 (configuration not stated)	61*	25	4	-3	100*	2	36	/
Cc1ccc(S(=O)(=O)N2c3ccccc3OCC2c2ccccc2)cc1 (configuration not stated)	56*	11	7	-8	34	-9	58*	55*
CCC(O)CNC(=O)NC(=C(Cl)Cl)c1ccc(C)c(F)c1 (configuration not stated)	77*	28	6	8	27	8	36	38*
COc1ccc(CCNC(=O)C2CCN(Cc3nc(-c4ccccc4C)oc3C)CC2)cc1OC	25	16	5	14	17	1	/	/
c1ccc(C2=Nn3c(nnc3-c3n[nH]c4c3CCC4)SC2)cc1	71*	-5	-86	-13	-7	1	51*	89*
SMILES	Mdm2-MdmX inh	HIF-2a inh	CF NFkB block	KKLEB cytotox	Peg3 prom inh	ABHD5-PLIN5 inh	Mdm2 MdmX conf	Full FLuc ctr
CC(C)CC1C(=O)N(Cc2cn(Cc3ccco3)nn2)CCS(=O)(=O)N1Cc1ccc(-c2cccc(CO)c2)cc1 (configuration not stated)	/	14	27	2	3	4	/	/
Cc1nc2cc(N3CCOCC3)c(NC(=O)C3CC3)cc2c(=O)n1Cc1ccccc1	0	8	4	-8	-11	-5	/	/
COCCNC(=O)C1(C)CCN(Cc2ccc(C(C)C)cc2)C1 (configuration not stated)	/	7	-8	13	-4	0	/	/
C/C(=N\OCC(=O)OCC(=O)NCc1ccccc1)c1ccc2c(c1)OCO2	-6	17	1	5	10	4	/	/
CCOC(=O)c1ccc(NC(=O)c2nc[nH]c2C(=O)NCCNC(=O)c2[nH]cnc2C(=O)Nc2ccc(C(=O)OCC)cc2)cc1	100*	-14	76*	-50*	91*	15	41*	81*
Cc1c(C(=O)Nc2ccc(S(=O)(=O)N3CCOCC3)cc2)cccc1[N+](=O)[O-]	20	10	0	-7	9	1	/	/
COc1ccc(CCNC(=O)c2cc3c(=O)n4cccc(C)c4nc3n(CCCN3CCOCC3)c2=N)cc1	65*	8	-12	-5	57*	6	17	/
COc1ccc(NC(=O)Cn2nnc(C(=O)NCc3ccccc3)c2N)c(OC)c1	13	14	-4	7	19	-5	/	/
CCN1C(=O)C2(Nc3ccccc3-c3nc4ccccc4n32)c2cc(OC)ccc21 (configuration not stated)	66*	17	2	-6	12	4	96*	24
